According to PubChem BioAssay (NCATS):
Records with an inconclusive call do not appear. A call without a number means that no potency is given here. Calls of active or inactive are those of the source. Calls follow the shape of the dose curve; as a rule, active = well fitted curve in the direction sought with a large enough effect; inconclusive = small, poorly fitted or top-dose-only effect, or another doubt; inactive = no such curve, though single readings can be large; an effect the other way counts as inactive or inconclusive.

Columns and labels:
[1] = P-glycoprotein substrates identified in KB-3-1 adenocarcinoma cell line, qHTS therapeutic library screen (AID 1346986); also: nearly all actives have a fitted effect of over 60% in size
Summary of the method: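 KB-3-1 parental cells and P-gp-overexpressing KB-8-5-11 (colchicine omitted during assay) plated at 500 cells/well, dosed in dose-response, incubated 72 h at 37 degree C. CellTiter-Glo luminescence read; KB-8-5-11 also tested with tariquidar.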

[2] = P-glycoprotein substrates identified in KB-8-5-11 adenocarcinoma cell line, qHTS therapeutic library screen (AID 1346987); also: nearly all actives have a fitted effect of over 65% in size
Summary of the method: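 P-gp-mediated resistance screen: KB-8-5-11 cells treated 72 h with compounds in dose-response. CellTiter-Glo viability.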

Structure (SMILES)	Potency [1]	Potency [2]	outcome [1]	outcome [2]
CC(=O)c1c(C)cc(O)cc1O[C@@H]1O[C@H](CO)[C@@H](O)[C@H](O)[C@H]1O	inactive	inactive		
CC1CCC2(C(=O)OC3OC(CO)C(O)C(O)C3O)CCC3(C(=O)O)C(=CCC4C5(C)CCC(OC6OC(C)C(O)C(O)C6O)C(C)(C)C5CCC43C)C2C1C (stereo not given)	inactive	inactive		
CCOC(=O)[C@H]1O[C@@H]1C(=O)N[C@@H](CC(C)C)C(=O)NCCC(C)C	inactive	inactive		
CNC(=O)[C@H]1O[C@@H](n2cnc3c(NCc4ccc(N)c(I)c4)ncnc32)[C@H](O)[C@@H]1O			inactive [at 9.29 µM]	inactive [at 9.29 µM]
O=C(/C=C/c1ccccc1)OCC1=CC[C@@H]2C(C(=O)O)=CO[C@@H](O[C@@H]3O[C@H](CO)[C@@H](O)[C@H](O)[C@H]3O)[C@H]12	inactive	inactive		
C[C@@H]1O[C@@H](OC[C@H]2O[C@@H](OCCc3ccccc3)[C@H](O)[C@@H](O)[C@@H]2O)[C@H](O)[C@H](O)[C@H]1O	inactive	inactive		
CCN(c1cc(C#CCN2CCOCC2)cc(C(=O)NCc2c(C)cc(C)[nH]c2=O)c1C)C1CCC(N(C)CCOC)CC1 (stereo not given)	inactive	inactive		
COC(=O)C1(Cc2ccc(O)cc2)OC(=O)C(OC)=C1c1ccc(O)cc1 (stereo not given)	inactive	inactive		
CCC(C)/C=C(C)/C=C/C1=CC2=C(Cl)C(=O)C(C)(OC(C)=O)C(=O)C2=CN1C1CCCCN(C(CCC(N)=O)C(=O)O)C1=O (stereo not given)	inactive	inactive		
NC(=O)c1cccc(-c2cc(O)cc(OC(=O)NC3CCCCC3)c2)c1	inactive	inactive		
